In PubChem BioAssay (Tox21):
Where “and” joins values, the source holds several entries; their conditions need not be identical. Identical values can stand only once. Results filed as inconclusive are left out. A call without a number means that no potency is given here. Some compounds were tested as several samples or in several runs, with calls that do not always agree. Calls of active or inactive are those of the source. Calls come from the whole dose curve; as a rule, active = well fitted inhibition curve with a large enough effect in the repeat runs; inconclusive = weak or mixed curves; inactive = no such curve, though single readings can be large or run the other way.

Target: Cytochrome P450 3A4 (Homo sapiens) (UniProt P08684)
Sequence (P08684 whole entry, looked up): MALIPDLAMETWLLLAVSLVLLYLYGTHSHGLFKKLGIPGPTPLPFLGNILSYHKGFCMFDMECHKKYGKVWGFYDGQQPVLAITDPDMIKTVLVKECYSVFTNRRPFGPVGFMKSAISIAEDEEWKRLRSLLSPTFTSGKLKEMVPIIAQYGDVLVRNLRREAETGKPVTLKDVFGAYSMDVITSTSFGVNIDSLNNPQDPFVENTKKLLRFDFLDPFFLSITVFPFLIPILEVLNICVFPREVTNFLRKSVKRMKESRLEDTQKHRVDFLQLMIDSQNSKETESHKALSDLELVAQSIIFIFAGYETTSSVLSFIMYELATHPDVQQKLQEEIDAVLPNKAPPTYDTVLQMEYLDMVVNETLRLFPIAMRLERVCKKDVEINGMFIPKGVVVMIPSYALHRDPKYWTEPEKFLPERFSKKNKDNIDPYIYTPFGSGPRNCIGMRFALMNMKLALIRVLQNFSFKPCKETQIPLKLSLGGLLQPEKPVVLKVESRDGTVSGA
Test: Cytochrome P450 Family 3 Subfamily A Member 4 (CYP3A4) small molecule antagonists: luciferase reporter qHTS assay (AID 1671201); note: nearly all actives have a fitted effect of over 50% in size
Details: P450-Glo CYP3A4 enzyme, luciferin luminescence, 1 h; series mostly up to 115 µM
Outline: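 Compounds in DMSO were pin-transferred onto CYP3A4 enzyme-substrate mix and held 10 min at room temperature. NADPH regenerating solution started the reaction for 1 h; luciferin detection reagent stopped it, and luminescence was read after 20 min.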
Potency is the fitted concentration of half-maximal effect.

| Compound | Potency |
| --- | --- |
| O=C(O)COc1ccc(Cl)cc1Cl | inactive |
| C[C@]12CCC(=O)C=C1CC[C@@H]1[C@@H]2CC[C@]2(C)C(=O)CC[C@@H]12 | inactive |
| COc1ccc(N)cc1 | inactive |
| CN(C)[C@@H]1C(=O)C(C(N)=O)=C(O)[C@@]2(O)C(=O)C3=C(O)c4c(O)cccc4[C@@](C)(O)[C@H]3[C@H](O)[C@@H]12 | inactive |
| CCC[N+]1(C)CCCC1 | inactive |
| CCCCCCCCCCn1cc[n+](C)c1 | inactive |
| CCCC[n+]1ccccc1 | inactive |
| CCCCCC[n+]1ccccc1 | inactive |
| CCCC[n+]1cccc(C)c1 | inactive |
| CCCC[n+]1ccc(C)cc1 | inactive |
| CCCC[n+]1ccccc1C | inactive |
| CCCCCCCCn1cc[n+](C)c1 | inactive |
| CCCC[N+]1(C)CCCC1 | inactive |
| C1CCC(NC2CCCCC2)CC1 | inactive |
| Nc1ccccc1 | inactive |
| CCCCCCn1cc[n+](C)c1 | inactive |
| CCCCn1cc[n+](C)c1C | inactive |
| COc1ccccc1N | 22.4 µM (active) and inactive and 28.3 µM (active) |
| Cc1cc(Cl)ccc1OCC(=O)O | inactive |
| CCCCCCCCCCCCn1cc[n+](C)c1 | 80.3 µM (active) and inactive |
